Experimental findings from PubChem BioAssay (NCATS) are described below.

The target in this assay is ATP-dependent 6-phosphofructokinase (Trypanosoma brucei brucei) (UniProt O15648). Kind of assay: qHTS Assay to Find Inhibitors of T. brucei phosphofructokinase: hit validation (AID 492961).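 Also: luminescence reports ADP formed as PFK phosphorylates fructose-6-phosphate with ATP.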 As to conditions: T. brucei PFK, ADP-Glo luminescence; series mostly up to 51.4 µM. The method, boiled down: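 ADP-Glo luminescence read-out of ADP formed by 1.25 nM PFK from 0.1 mM ATP and 0.5 mM F6P (TEA pH 8.0, 45 min, RT). Compounds titrated; activity normalized to no-enzyme and full-enzyme controls.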
Background: In qHTS, concentration-response curves come from the screen itself.

Molecules are shown by their SMILES. Inconclusive results are not listed. A call without a number means that no potency is given here. Activity calls are given as the source filed them. Calls follow the shape of the dose curve; as a rule, active = well fitted inhibition curve with a large enough effect; inconclusive = small, poorly fitted or top-dose-only effect, or effect the other way; inactive = flat fitted curve, though single readings scatter.

Sequence of ATP-dependent 6-phosphofructokinase (Trypanosoma brucei brucei) (O15648 whole entry, looked up): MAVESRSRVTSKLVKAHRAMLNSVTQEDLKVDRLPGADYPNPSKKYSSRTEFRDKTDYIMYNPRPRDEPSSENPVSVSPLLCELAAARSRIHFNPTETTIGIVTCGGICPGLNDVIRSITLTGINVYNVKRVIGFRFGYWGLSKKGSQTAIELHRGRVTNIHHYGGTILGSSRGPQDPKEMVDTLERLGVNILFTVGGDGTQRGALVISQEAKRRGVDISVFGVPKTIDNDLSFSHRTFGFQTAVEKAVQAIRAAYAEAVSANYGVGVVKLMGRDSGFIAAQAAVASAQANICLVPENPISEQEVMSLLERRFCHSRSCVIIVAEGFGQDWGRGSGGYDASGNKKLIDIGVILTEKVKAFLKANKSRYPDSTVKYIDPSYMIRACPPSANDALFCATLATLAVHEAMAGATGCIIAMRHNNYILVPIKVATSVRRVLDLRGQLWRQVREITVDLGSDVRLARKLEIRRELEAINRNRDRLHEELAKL

As for `O=C(O)COc1ccc(CCNS(=O)(=O)c2ccccc2)s1`, the Potency entry is “inactive”.
For the compound `C(=C\c1ccncc1)/c1ccccc1`, the Potency result was “inactive”.
`CCN(CC)C(=O)c1cccnc1`: the Potency result is “inactive”.
As for `CCCCCCCCCCCCCCCCCC(=O)OC[C@@H](O)[C@H]1OC[C@H](O)[C@H]1O`, the Potency result was “inactive”.
For `CCCCCCCCCCCCCCCCCC[N+](C)(C)CCC[Si](OC)(OC)OC`, the Potency result was “inactive”.
In the case of `CCN(CC)CCOc1ccccc1OC` it was “inactive”.
With `OCC(O)CO`, the Potency result was “inactive”.
As to `CC1=CC(=O)NS(=O)(=O)O1`, the Potency entry is “inactive”.
Take `NC(=O)[C@H]1O[C@@H](O)[C@H](O)[C@@H](O)[C@@H]1O`: the Potency result was “inactive”.
Consider `COC1=C(OC)C(=O)C(C/C=C(\C)CC/C=C(\C)CC/C=C(\C)CC/C=C(\C)CC/C=C(\C)CC/C=C(\C)CC/C=C(\C)CC/C=C(\C)CC/C=C(\C)CCC=C(C)C)=C(C)C1=O`, for which the Potency result is “inactive”.
Turning to `CN1C(C(=O)Nc2ccccn2)C(=O)c2sc(Cl)cc2S1(=O)=O` (stereo not given), the Potency result was “inactive”.
In the case of `CCCCCCCCCCCCCCCCCCCCCC(=O)Nc1ccn([C@@H]2O[C@H](CO)[C@@H](O)[C@@H]2O)c(=O)n1`, the Potency entry is “inactive”.
Take `CC(C)(C)CC(C)(C)c1ccc(OCCO)cc1`: the Potency entry is “inactive”.
As to `C#C[C@]1(O)CC[C@@H]2[C@H]3CCC4=CC(=O)CC[C@H]4[C@H]3C(=C)C[C@@]21CC`, the Potency result is “inactive”.
Take `CC12CCC(C[N+](C)(CCC[N+](C)(C)C)C1)C2(C)C` (stereo not given): the Potency result is “inactive”.
To `CC(C)c1nc(N(C)S(C)(=O)=O)nc(-c2ccc(F)cc2)c1/C=C/C(O)CC(O)CC(=O)O` (stereo not given) belongs “inactive”; to `COc1ccc(C[C@H](C)NC[C@@H](O)c2ccc(O)c(NC=O)c2)cc1`, “inactive”.
With `CC(C)c1ncc([N+](=O)[O-])n1C`, the Potency result was “inactive”.
To `CS(=O)(=O)OCC(O)C(O)COS(C)(=O)=O` (stereo not given) belongs “inactive”.
For the compound `NC(=S)NS(=O)(=O)c1ccc(N)cc1`, the Potency result was “inactive”.
Turning to `O=P(O)(O)OP(=O)(O)OP(=O)(O)O`, the Potency entry was “inactive”.
Regarding `CCCCC(CC)COS(=O)(=O)O` (stereo not given), the Potency entry was “inactive”.
Turning to `C[C@H]1O[C@@H](O[C@H]2[C@@H](O)C[C@H](O[C@H]3[C@@H](O)C[C@H](O[C@H]4CC[C@@]5(C)[C@H](CC[C@@H]6[C@@H]5C[C@@H](O)[C@]5(C)[C@@H](C7=CC(=O)OC7)CC[C@]65O)C4)O[C@@H]3C)O[C@@H]2C)C[C@H](O)[C@@H]1O`, the Potency result was “inactive”.
`c1ccc2c(c1)OCC(CN1CCCCC1)O2` (stereo not given): the Potency result was “inactive”.
As to `COc1ccc2c(=O)c(C)c(-c3ccccc3)oc2c1CN(C)C`, the Potency result was “inactive”.
Turning to `N[C@@H](Cc1cc(I)c(Oc2ccc(O)c(I)c2)c(I)c1)C(=O)O`, the Potency result was “inactive”.
`C[C@H](CCCC(C)(C)O)[C@H]1CC[C@H]2[C@@H]3CC=C4C[C@@H](O)CC[C@]4(C)[C@H]3CC[C@]12C`: the Potency entry is “inactive”.
In the case of `O=S(=O)(O)CCCS(=O)(=O)O` it was “inactive”.
In the case of `CCN(CC)CCC(=O)N1c2ccccc2Sc2ccc(Cl)cc21` it was “inactive”; in that of `CCCCCCCCCCCC(=O)N(CCO)CCO`, “inactive”; in that of `C[C@H](CCC(=O)O)[C@H]1CC[C@H]2[C@@H]3CC[C@@H]4C[C@H](O)CC[C@]4(C)[C@H]3C[C@H](O)[C@]12C`, “inactive”.
Turning to `F[Si-2](F)(F)(F)(F)F`, the Potency result was “inactive”.
Regarding `O=P(O)(O)OC[C@H](O)CO`, the Potency entry is “inactive”.
For `O=C(OC1C[C@@H]2CC3C[C@H](C1)N2CC3=O)c1c[nH]c2ccccc12` (stereo not given in full), the Potency result is “inactive”.
In the case of `Nc1ncnc2c1ncn2CCOCP(=O)(O)O` it was “inactive”; in that of `CCCc1nc(C(C)(C)O)c(C(=O)OCc2oc(=O)oc2C)n1Cc1ccc(-c2ccccc2-c2nn[nH]n2)cc1`, “inactive”.
On to `Cc1cccc(C)c1NC(=O)NC1=CCCN1C`, for which the Potency entry was “inactive”.
In the case of `O=[n+]1ccn([O-])c2ccccc21` it was “inactive”; in that of `O=c1n(CC2CO2)c(=O)n(CC2CO2)c(=O)n1CC1CO1` (stereo not given), “inactive”.
Take `CCCCCCCCCCCC(=O)OCC(O)CO` (stereo not given): the Potency result is “inactive”.
Turning to `COc1ccc2c(c1)OC(C)(C)C(c1ccccc1)C2c1ccc(OCCN2CCCC2)cc1` (stereo not given), the Potency entry was “inactive”.
As to `CN1CCCC(CN2c3ccccc3Sc3ccccc32)C1` (stereo not given), the Potency entry is “inactive”.
As to `OCC1(CO)COC(C(Cl)(Cl)Cl)OC1`, the Potency result was “inactive”.
Turning to `c1ccc2c(c1)Sc1ccccc1N2CCN1CCCC1`, the Potency result is “inactive”.
Turning to `OC1OC[C@@H](O)[C@H](O)[C@@H]1O` (stereo not given in full), the Potency result is “inactive”.
For the compound `NCCN`, the Potency entry is “inactive”.
In the case of `OCCCNc1ccccc1`, the Potency result is “inactive”.
As to `[O-][N+](=Nc1ccccc1)c1ccccc1`, the Potency result was “inactive”.
With `CC/C=C\C/C=C\C/C=C\C/C=C\C/C=C\C/C=C\CCC(=O)O`, the Potency entry is “inactive”.
Take `CC(=O)Nc1ccc(NC(=S)NC(=O)c2ccc(C(C)(C)C)cc2)cc1`: the Potency entry was “inactive”.
